Results published in article PMC7862700, “An all-to-all approach to the identification of sequence-specific readers for epigenetic DNA modifications on cytosine”.

How the values were obtained:
Experiment in all cases: DAPPL (digital affinity profiling via proximity ligation, sequencing); 10 mM Tris-HCl pH 7.5, 50 mM NaCl, 1 mM DTT, 4% glycerol, room temperature, 30 min; GST-TFs on glutathione beads, 16-mer random dsDNA library, 0.1% formaldehyde crosslink after washing; high values mean tight binding
FLI1 = target: T1, FLI1 (Homo sapiens, UniProt Q01543 1-452); details: protein: recombinant; tags: N-terminal GST; dsDNA, one strand shown
T1 sequence: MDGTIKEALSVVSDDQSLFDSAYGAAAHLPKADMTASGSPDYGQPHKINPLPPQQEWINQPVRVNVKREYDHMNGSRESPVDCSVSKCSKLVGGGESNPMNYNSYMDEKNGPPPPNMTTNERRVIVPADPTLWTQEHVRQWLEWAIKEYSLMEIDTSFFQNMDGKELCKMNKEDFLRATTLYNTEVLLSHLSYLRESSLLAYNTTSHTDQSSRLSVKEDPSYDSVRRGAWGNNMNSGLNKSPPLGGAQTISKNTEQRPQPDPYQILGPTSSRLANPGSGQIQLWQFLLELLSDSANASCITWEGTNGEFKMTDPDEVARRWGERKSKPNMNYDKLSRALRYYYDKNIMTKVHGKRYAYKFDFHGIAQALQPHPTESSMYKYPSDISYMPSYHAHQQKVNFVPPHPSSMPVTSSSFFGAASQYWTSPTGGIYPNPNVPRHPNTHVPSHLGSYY
How it was run: (§1)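 Human transcription factors fused to GST were expressed in yeast, captured on glutathione beads, given DNA barcodes and pooled with a GST-only negative control. Pools were incubated with 200 nmole of a 16-mer random double-stranded DNA library in Tris/NaCl/DTT/glycerol buffer at room temperature for 30 min. They were then washed, crosslinked with 0.1% formaldehyde, proximity-ligated (BsaI/T4 ligase, 1 h, 37 °C), PCR-amplified and sequenced on an Illumina NextSeq500. Binding signal is each 6-mer's read frequency for a factor divided by its frequency for the GST control.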

ELK1 = target: T2, ELK1 (Homo sapiens, UniProt P19419 1-428); details: protein: recombinant; tags: N-terminal GST; dsDNA, one strand shown
T2 sequence: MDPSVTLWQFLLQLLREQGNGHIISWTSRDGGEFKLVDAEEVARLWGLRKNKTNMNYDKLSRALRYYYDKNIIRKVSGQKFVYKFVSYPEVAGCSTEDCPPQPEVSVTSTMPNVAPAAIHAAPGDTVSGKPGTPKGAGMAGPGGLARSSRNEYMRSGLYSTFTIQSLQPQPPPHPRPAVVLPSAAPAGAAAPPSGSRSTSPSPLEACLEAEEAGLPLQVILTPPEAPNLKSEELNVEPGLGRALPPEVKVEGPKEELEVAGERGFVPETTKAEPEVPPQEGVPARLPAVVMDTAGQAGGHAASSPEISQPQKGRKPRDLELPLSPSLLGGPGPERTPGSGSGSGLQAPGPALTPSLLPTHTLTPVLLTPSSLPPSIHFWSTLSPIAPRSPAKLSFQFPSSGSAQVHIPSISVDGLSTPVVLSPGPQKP
How it was run: as §1

GABPA = target: T3, GABPA (Homo sapiens, UniProt Q06546 1-454); details: protein: recombinant; tags: N-terminal GST; dsDNA, one strand shown
T3 sequence: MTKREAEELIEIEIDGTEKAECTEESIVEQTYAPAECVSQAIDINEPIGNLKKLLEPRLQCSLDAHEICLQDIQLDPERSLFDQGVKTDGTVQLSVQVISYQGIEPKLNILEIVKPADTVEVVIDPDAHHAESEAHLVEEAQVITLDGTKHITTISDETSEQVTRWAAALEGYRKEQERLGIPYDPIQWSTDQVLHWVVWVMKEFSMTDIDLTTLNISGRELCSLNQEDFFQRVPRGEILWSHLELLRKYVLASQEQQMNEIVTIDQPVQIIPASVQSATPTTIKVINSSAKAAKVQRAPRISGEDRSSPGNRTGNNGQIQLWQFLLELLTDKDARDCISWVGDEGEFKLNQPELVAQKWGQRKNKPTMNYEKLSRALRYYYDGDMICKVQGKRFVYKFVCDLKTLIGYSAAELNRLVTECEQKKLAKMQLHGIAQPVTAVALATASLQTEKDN
How it was run: as §1

ERG = target: T4, ERG (Homo sapiens, UniProt P11308 1-479); details: protein: recombinant; tags: N-terminal GST; dsDNA, one strand shown
T4 sequence: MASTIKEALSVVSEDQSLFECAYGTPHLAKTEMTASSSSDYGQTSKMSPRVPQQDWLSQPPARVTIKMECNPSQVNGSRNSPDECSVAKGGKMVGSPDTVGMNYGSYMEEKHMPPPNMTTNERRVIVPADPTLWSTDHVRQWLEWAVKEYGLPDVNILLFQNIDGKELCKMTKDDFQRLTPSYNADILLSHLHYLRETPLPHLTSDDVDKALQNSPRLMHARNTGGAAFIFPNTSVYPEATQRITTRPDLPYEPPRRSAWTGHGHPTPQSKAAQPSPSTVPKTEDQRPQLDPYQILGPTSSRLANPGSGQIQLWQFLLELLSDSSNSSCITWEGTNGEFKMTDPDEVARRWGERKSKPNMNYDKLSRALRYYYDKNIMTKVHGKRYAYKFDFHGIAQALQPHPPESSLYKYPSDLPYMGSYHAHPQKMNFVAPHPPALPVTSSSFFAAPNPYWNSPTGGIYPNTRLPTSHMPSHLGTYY
How it was run: as §1

ELF1 = ELF1 (Homo sapiens, UniProt P32519 1-619); details: protein: recombinant; tags: N-terminal GST; dsDNA, one strand shown
ELF1, sequence (P32519 whole entry): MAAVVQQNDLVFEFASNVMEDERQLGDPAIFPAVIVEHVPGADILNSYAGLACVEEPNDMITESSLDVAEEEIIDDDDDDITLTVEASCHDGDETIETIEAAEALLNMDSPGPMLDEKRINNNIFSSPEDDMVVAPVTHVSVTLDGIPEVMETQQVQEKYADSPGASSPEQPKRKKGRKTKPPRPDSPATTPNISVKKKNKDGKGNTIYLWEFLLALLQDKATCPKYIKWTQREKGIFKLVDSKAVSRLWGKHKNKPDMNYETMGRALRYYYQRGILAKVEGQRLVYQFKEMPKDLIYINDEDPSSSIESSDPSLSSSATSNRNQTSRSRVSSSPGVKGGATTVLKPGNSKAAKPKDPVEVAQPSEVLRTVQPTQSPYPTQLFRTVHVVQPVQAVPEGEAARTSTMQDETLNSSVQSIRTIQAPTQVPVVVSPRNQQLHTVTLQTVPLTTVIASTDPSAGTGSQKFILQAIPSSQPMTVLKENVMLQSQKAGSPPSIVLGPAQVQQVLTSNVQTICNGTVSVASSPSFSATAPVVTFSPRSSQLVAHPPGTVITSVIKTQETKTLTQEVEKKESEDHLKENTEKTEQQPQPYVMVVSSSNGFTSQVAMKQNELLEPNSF
How it was run: as §1

EHF = target: T5, EHF (Homo sapiens, UniProt Q9NZC4 1-300); details: protein: recombinant; tags: N-terminal GST; dsDNA, one strand shown
T5 sequence: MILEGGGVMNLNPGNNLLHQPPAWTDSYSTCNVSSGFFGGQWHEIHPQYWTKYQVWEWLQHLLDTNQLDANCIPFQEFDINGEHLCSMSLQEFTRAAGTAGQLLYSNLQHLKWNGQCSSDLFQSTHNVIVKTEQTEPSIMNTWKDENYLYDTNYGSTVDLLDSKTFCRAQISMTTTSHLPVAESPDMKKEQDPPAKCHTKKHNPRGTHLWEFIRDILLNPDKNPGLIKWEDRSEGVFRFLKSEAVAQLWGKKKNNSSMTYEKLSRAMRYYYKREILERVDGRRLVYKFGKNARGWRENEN
How it was run: as §1

SPI1 = SPI1 (Homo sapiens, UniProt P17947 1-270); details: protein: recombinant; tags: N-terminal GST; dsDNA, one strand shown
How it was run: as §1

SPIB = SPIB (Homo sapiens, UniProt Q01892 1-262); details: protein: recombinant; tags: N-terminal GST; dsDNA, one strand shown
SPIB, sequence (Q01892 whole entry): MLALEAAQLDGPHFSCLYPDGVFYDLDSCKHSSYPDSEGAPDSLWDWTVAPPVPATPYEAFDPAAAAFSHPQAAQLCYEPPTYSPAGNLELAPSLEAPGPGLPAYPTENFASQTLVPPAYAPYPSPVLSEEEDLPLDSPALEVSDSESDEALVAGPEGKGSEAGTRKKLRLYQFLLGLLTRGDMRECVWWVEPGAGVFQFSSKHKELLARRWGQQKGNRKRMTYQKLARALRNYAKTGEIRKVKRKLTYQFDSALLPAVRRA
How it was run: as §1

ELK3 = target: T6, ELK3 (Homo sapiens, UniProt P41970 1-407); details: protein: recombinant; tags: N-terminal GST; dsDNA, one strand shown
T6 sequence: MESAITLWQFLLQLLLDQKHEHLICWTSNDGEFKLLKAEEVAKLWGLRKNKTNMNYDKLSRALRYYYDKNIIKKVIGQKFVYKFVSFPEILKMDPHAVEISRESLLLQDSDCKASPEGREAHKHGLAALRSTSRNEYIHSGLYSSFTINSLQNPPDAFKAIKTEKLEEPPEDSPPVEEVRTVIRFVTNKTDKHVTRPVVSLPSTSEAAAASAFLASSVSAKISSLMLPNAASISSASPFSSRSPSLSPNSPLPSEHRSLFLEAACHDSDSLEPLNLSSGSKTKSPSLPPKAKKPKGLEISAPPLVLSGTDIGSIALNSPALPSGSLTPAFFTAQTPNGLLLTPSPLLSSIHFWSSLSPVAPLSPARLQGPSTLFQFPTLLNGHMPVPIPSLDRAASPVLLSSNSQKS
How it was run: as §1

FEV = target: T7, FEV (Homo sapiens, UniProt Q99581 1-238); details: protein: recombinant; tags: N-terminal GST; dsDNA, one strand shown
T7 sequence: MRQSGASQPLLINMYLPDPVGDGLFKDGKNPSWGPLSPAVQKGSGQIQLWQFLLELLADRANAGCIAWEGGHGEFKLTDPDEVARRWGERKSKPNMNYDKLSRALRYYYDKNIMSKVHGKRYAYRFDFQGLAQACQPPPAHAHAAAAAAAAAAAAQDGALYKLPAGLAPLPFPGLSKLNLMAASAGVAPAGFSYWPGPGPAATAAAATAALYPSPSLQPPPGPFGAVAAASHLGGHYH
How it was run: as §1

ETV5 = ETV5 (Homo sapiens, UniProt P41161 1-510); details: protein: recombinant; tags: N-terminal GST; dsDNA, one strand shown
ETV5, sequence (P41161 whole entry): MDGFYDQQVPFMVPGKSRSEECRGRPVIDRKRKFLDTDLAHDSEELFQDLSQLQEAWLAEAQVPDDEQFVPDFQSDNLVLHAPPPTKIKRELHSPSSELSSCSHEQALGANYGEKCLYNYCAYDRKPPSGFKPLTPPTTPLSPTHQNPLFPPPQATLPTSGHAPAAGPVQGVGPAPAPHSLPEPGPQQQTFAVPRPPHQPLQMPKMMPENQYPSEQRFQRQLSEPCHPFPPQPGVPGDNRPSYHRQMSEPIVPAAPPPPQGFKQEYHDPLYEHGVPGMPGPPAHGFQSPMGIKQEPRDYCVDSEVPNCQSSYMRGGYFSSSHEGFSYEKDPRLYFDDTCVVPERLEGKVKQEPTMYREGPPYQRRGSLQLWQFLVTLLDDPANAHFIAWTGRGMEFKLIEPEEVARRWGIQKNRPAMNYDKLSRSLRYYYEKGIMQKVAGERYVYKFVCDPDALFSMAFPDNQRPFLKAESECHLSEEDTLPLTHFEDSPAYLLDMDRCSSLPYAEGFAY
How it was run: as §1

HSF1 = HSF1 (Homo sapiens, UniProt Q00613 1-529); details: protein: recombinant; tags: N-terminal GST; chain copies: 3; dsDNA, one strand shown
HSF1, sequence (Q00613 whole entry): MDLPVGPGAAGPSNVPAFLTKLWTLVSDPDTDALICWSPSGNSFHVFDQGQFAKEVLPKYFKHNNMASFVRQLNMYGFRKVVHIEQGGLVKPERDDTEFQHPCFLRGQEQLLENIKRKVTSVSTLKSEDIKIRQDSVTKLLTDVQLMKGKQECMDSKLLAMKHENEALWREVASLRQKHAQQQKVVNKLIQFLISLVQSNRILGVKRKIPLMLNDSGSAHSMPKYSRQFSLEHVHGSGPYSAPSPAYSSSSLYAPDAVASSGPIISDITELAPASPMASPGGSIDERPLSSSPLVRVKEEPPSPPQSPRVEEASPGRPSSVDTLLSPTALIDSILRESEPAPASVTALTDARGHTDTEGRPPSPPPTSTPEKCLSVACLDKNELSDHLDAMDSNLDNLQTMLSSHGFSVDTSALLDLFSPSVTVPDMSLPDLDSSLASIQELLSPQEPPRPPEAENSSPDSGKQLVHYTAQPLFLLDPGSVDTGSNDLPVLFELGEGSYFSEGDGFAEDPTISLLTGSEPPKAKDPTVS
How it was run: as §1

SPIC = target: T8, SPIC (Homo sapiens, UniProt Q8N5J4 1-248); details: protein: recombinant; tags: N-terminal GST; dsDNA, one strand shown
T8 sequence: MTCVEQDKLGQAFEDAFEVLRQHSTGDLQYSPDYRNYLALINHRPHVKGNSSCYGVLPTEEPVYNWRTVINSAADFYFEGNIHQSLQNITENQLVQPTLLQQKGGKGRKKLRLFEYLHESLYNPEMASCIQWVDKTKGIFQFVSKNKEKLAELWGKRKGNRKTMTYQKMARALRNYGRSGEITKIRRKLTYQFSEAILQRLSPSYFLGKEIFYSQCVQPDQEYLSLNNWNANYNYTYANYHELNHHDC
How it was run: as §1

ELF4 = ELF4 (Homo sapiens, UniProt Q99607 1-663); details: protein: recombinant; tags: N-terminal GST; dsDNA, one strand shown
ELF4, sequence (Q99607 whole entry): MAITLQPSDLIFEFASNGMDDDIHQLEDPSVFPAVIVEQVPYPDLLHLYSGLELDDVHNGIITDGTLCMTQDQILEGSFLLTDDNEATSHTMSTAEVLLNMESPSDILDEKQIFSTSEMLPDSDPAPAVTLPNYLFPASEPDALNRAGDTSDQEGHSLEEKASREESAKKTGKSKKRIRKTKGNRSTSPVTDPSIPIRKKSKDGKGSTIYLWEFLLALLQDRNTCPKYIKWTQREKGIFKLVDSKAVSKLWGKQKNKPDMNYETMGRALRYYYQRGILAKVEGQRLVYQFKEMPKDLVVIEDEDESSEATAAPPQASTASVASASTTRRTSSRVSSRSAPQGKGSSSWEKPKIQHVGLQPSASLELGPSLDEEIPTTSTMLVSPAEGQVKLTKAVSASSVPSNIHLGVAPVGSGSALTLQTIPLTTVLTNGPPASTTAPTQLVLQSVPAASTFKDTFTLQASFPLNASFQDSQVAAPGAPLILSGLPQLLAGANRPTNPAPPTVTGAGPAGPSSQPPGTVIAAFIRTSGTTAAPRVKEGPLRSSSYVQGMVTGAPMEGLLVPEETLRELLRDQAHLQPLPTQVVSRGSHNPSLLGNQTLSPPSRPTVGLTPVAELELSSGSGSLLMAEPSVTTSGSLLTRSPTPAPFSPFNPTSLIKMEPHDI
How it was run: as §1

ELK4 = target: T9, ELK4 (Homo sapiens, UniProt P28324-2 1-405); details: protein: recombinant; tags: N-terminal GST; dsDNA, one strand shown
T9 sequence: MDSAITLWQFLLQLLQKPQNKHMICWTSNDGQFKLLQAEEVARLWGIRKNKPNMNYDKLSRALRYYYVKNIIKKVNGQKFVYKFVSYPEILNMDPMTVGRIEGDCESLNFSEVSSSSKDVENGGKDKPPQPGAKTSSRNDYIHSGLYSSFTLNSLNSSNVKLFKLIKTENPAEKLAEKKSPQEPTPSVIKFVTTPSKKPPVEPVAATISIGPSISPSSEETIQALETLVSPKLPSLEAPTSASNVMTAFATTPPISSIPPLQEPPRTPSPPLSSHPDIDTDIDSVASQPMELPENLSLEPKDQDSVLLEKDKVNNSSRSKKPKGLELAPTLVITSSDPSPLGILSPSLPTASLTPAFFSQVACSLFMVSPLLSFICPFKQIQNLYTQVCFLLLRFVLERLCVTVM
How it was run: as §1

ETV2 = target: T10, ETV2 (Homo sapiens, UniProt O00321 1-342); details: protein: recombinant; tags: N-terminal GST; dsDNA, one strand shown
T10 sequence: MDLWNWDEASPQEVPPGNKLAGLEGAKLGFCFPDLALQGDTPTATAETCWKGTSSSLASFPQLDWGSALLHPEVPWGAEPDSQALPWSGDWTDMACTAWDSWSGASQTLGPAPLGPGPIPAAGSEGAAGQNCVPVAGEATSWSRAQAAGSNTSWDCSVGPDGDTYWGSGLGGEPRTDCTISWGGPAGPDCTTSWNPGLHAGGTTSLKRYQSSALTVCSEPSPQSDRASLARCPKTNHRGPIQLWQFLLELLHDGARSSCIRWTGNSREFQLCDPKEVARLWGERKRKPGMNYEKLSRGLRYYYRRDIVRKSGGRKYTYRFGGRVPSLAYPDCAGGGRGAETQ
How it was run: as §1

ELF3 = target: T11, ELF3 (Homo sapiens, UniProt P78545 1-371); details: protein: recombinant; tags: N-terminal GST; dsDNA, one strand shown
T11 sequence: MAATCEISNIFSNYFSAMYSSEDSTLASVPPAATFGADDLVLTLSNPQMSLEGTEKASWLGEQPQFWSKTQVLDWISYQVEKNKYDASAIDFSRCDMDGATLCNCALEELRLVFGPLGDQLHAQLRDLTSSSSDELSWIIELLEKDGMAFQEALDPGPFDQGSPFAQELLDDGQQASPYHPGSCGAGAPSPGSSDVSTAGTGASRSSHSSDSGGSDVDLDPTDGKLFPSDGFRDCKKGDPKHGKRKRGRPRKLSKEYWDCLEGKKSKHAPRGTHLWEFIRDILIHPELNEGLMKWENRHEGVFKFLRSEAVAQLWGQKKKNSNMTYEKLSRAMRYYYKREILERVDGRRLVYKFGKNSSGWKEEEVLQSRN
How it was run: as §1

CRX = CRX (Homo sapiens, UniProt O43186 1-299); details: protein: recombinant; tags: N-terminal GST; dsDNA, one strand shown
CRX, sequence (O43186 whole entry): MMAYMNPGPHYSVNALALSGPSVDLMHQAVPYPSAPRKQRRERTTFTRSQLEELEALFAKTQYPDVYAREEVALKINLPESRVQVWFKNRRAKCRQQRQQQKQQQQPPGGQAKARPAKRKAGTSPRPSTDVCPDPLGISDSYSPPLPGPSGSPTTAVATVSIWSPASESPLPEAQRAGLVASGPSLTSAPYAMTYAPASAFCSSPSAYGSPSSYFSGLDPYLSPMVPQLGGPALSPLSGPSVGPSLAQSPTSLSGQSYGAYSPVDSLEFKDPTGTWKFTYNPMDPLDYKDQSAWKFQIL
How it was run: as §1

ETV1 = ETV1 (Homo sapiens, UniProt P50549 1-477); details: protein: recombinant; tags: N-terminal GST; dsDNA, one strand shown
ETV1, sequence (P50549 whole entry): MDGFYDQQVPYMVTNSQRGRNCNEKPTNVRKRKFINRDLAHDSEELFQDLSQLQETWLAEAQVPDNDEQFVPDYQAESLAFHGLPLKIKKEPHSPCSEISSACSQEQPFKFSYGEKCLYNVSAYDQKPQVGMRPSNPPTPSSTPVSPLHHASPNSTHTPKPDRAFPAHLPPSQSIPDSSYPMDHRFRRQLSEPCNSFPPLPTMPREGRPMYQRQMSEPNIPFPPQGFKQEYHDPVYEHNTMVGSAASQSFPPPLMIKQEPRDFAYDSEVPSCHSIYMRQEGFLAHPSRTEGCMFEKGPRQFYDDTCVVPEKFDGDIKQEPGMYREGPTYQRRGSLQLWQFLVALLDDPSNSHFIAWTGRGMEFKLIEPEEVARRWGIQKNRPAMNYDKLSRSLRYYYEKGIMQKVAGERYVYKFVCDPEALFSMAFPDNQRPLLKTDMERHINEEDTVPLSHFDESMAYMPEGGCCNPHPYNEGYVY
How it was run: as §1

TATTAC was tested, and the binding signal (FLI1) was 1.24 fold enrichment (6-mer frequency, TF over GST control), the binding signal (ELK1) was 1.2 fold enrichment (6-mer frequency, TF over GST control) and the binding signal (GABPA) was 1.09 fold enrichment (6-mer frequency, TF over GST control). The binding signal (ERG) was 1.16 fold enrichment (6-mer frequency, TF over GST control), the binding signal (ELF1) was 1.19 fold enrichment (6-mer frequency, TF over GST control) and the binding signal (EHF) was 1.19 fold enrichment (6-mer frequency, TF over GST control). The binding signal (SPI1) was 1.12 fold enrichment (6-mer frequency, TF over GST control), the binding signal (SPIB) was 1.21 fold enrichment (6-mer frequency, TF over GST control) and the binding signal (ELK3) was 1.16 fold enrichment (6-mer frequency, TF over GST control). The binding signal (FEV) was 1.16 fold enrichment (6-mer frequency, TF over GST control), the binding signal (ETV5) was 1.28 fold enrichment (6-mer frequency, TF over GST control) and the binding signal (HSF1) was 1.33 fold enrichment (6-mer frequency, TF over GST control). For the same sequence, the binding signal (SPIC) was 1.24 fold enrichment (6-mer frequency, TF over GST control), the binding signal (ELF4) was 1.2 fold enrichment (6-mer frequency, TF over GST control) and the binding signal (ELK4) was 1.31 fold enrichment (6-mer frequency, TF over GST control). For the same sequence, the binding signal (ETV2) was 1.27 fold enrichment (6-mer frequency, TF over GST control), the binding signal (ELF3) was 1.16 fold enrichment (6-mer frequency, TF over GST control) and the binding signal (CRX) was 1.79 fold enrichment (6-mer frequency, TF over GST control). For the same sequence, the binding signal (ETV1) was 1.27 fold enrichment (6-mer frequency, TF over GST control).
